# Measurements taken from PubChem BioAssay AID1851 (National Center for Advancing Translational Sciences (NCATS), 2009).
# “And” between values parts separate entries of the source, which are not always exact repeats. Equal values may be shown once. Among all 16,000 compounds or so, about 5,800 (36%) were called active. Another 23% or so got no clear call; they are omitted. The list shows a part of the results. Unmarked numbers belong to inactive results. The call rests on the fitted dose curve; in most records, active means well fitted curve in the direction sought with a large enough effect; inconclusive means small, poorly fitted or top-dose-only effect, or effect the other way; inactive means no such curve, though single readings can be large or run the other way. Peptide text beside a SMILES is read from it. * marks the point of attachment. PhAc = O=C(Cc1ccccc1)*; OBn = c1ccc(CO*)cc1
# Biological target: Cytochrome P450 2C19 (Homo sapiens) (UniProt P33261)
# Sequence (P33261 whole entry, looked up): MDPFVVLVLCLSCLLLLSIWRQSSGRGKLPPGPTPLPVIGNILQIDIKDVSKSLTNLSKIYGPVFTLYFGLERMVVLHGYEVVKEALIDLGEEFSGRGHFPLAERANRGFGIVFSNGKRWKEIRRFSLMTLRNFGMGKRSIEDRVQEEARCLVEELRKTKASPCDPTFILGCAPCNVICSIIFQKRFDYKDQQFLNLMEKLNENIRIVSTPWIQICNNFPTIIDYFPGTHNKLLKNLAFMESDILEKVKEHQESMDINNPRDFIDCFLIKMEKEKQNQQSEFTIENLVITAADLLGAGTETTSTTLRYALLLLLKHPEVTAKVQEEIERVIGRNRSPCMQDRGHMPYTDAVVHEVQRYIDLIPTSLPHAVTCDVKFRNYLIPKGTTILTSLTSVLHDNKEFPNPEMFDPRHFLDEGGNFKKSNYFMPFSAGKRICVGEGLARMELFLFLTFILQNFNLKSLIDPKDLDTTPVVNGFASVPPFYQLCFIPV
# Assay: Cytochrome panel assay with activity outcomes
# Conditions: recombinant CYP, pro-luciferin dealkylation, luminescence, p450-cyp2c19; series mostly up to 57.1 µM
# On the % scale 0 is the no-effect control and ±100 the full control effect.
SMILES,AC50,"activity, negative = inhibition"
COc1ccc(O[C@H]2C=C[C@@H](c3ccccc3)O[C@H]2COC(=O)CC/C(C)=N\O[C@@H](C)c2cn([C@H]3COC[C@H]3O)nn2)cc1,2.51 µM (active),
C=C1C(=O)C=C2CN(C(=O)c3ccccc3)[C@@](Cc3ccc(F)cc3)(C(=O)OC)[C@@H]12,5.01 µM (active),
COc1ccc2c(OC)c3ccoc3nc2c1OC,inactive,
COc1cc(OC)c(OC)cc1C=NCC1(c2ccccc2)CCCC1,inactive,
Cc1cc(C)n(C(=O)c2cc3ccccc3c(=O)o2)n1,1.58 µM (active),
CC(=O)Nc1ccc2c(c1)C(=Nc1ccc(C(=O)O)cc1)c1ccccc1-2,,24.2% [at 11.4 µM]
Cc1nc2cnc(N(C)C)nc2n(C2CC2)c1=O,inactive,
CCOC(=O)n1c(=O)n(Cc2c(Cl)cccc2Cl)c2ccccc21,2 µM (active),
Cc1ccccc1Cn1cnc2c(cnn2C(C)(C)C)c1=O,2 µM (active),
CC(=O)Nc1nnc(SCc2ccc(F)cc2)s1,8.91 µM (active),
O=C(CNC(=O)c1cccs1)NCC(=O)OCc1ccc(Cl)cc1,6.31 µM (active),
CC(C)=NO[C@@H](C)c1cn([C@H](CO)Cc2ccccc2)nn1,,-12.3% [at 11.4 µM] and -23.6% [at 11.4 µM]
COc1cccc(-c2cc(NCc3ccccc3OC)ncn2)c1,7.94 µM (active),
CN1CCC(=NNC(=O)CSCc2ccccc2)CC1,17.8 µM (active),
CCOc1cc(/C=N/n2cnnc2)c(Br)cc1O,10 µM (active),
COc1ccc(C2/C(=C(/O)c3ccccc3)C(=O)C(=O)N2c2ccccn2)c(OC)c1 (stereo not drawn),inactive,
COc1ccc(C2=NC(C(F)(F)F)(C(F)(F)F)c3c(n(C)c(=O)n(C)c3=O)N2)cc1,inactive,
CC(C)=CC(=O)Nc1nnc(C(C)C)s1,25.1 µM (active),
COc1ccc(C2Nc3ccccc3C(=O)N2Cc2ccco2)cc1COc1ccc([N+](=O)[O-])cc1 (stereo not drawn),2.51 µM (active),
COc1ccc(C(=O)CN2CCN(c3ccc(F)cc3)CC2)cc1OC,14.1 µM (active),
COCc1nnc(NC(=O)CSc2ccc(C)cc2)s1,3.55 µM (active),
O=C(N/N=C/c1ccc(F)cc1)c1ccc(Br)cc1,inactive,
COC(=O)[C@@H](NC(=O)Nc1ccc(C(C)=O)cc1)C(C)C,17.8 µM (active),
Cc1c(C(=O)O)oc2ccc(S(=O)(=O)NCc3ccc4c(c3)OCO4)cc12,inactive,
O=C(Cc1cccs1)N/N=C/C(Br)=C/c1ccccc1,7.08 µM (active),
CN1CCCC[C@@H]1CCN1CCCCC1,,26.3% [at 11.4 µM]

SMILES,AC50,"activity, negative = inhibition"
CCc1cc2c(nc1CC)CCN(CC/C(C)=N/O[C@@H](C)c1cc(-c3c(C)cc(C)cc3C)no1)C2,,-42.9% [at 11.4 µM]
CS(=O)(=O)c1nc(-c2ccccc2)cc(-c2ccccc2)c1C#N,0.794 µM (active),
Nc1ccc(-c2ccc(Nc3cc(S(=O)(=O)O)c(N)c4c3C(=O)c3ccccc3C4=O)cc2)c(S(=O)(=O)O)c1,,-36% [at 11.4 µM]
COc1ccccc1-c1nc(N(C)Cc2ccco2)c2ccccc2n1,20 µM (active),
CCCNC(=O)OC[C@@H]1O[C@H](c2ccccc2)C=C[C@@H]1Oc1ccc(OC)cc1,,-44.8% [at 11.4 µM]
CCOC(=O)NCN1C(=O)C2C3C=CC(C3)C2C1=O (stereo not drawn),28.2 µM (active),
c1ccc(SCCc2ccncc2)cc1,447 nM (active) and 794 nM (active),
CCN(CC)C(=O)CSc1nc(O)cc(=O)n1CC,inactive,
O=P(O)(CCP(=O)(O)c1ccccc1)c1ccccc1,,2.23% [at 11.4 µM]
Cc1cccc(CSc2cccc3cccnc23)c1,2.24 µM (active),
CC12CC[C@@H]3c4ccc(OP(=O)(O)O)cc4CCC3C1CCC2=O (stereo partly drawn),,-12.5% [at 11.4 µM]
O=C(Nc1ccccc1)N(Cc1ccccc1)CC(O)C(F)(F)F (stereo not drawn),5.01 µM (active),
COc1ccc(/C=N/n2c(-c3cccs3)n[nH]c2=S)cc1,17.8 µM (active),
COc1ccc(-c2n[nH]c(C)c2-c2ccc(Cl)cc2)c(O)c1,2.51 µM (active),
N#Cc1ccccc1-c1ccc2ncnc(N3CCNCC3)c2c1,inactive,
O=C(c1cc(C(F)(F)F)cc(C(F)(F)F)c1)N1CCC2(CC1)CN(c1ccccc1)C2,inactive,
Cc1ccc2[nH]c3c(N4CCc5ccccc5C4)ncnc3c2c1,1.58 µM (active),
O=C(O)c1ccc(/C=N\N=C2c3ccccc3-c3ccccc32)cc1,,19.5% [at 11.4 µM]
Cc1ccc(C)c(Cn2c(C(=O)OC(C)C)cc3c2ccn3C)c1,1.78 µM (active),
O=S(=O)(c1ccc(Br)cc1)N1CCN(S(=O)(=O)c2ccc(Br)cc2)CC1,,-4.78% [at 11.4 µM]
O=C(CCl)Nc1ccc(Oc2cnc3ccccc3n2)cc1,5.01 µM (active),
CCOC(=O)N/N=C1/C[C@@H](O)[C@@H](O)[C@@H]2[C@@H]3C(=O)N(C(C)(C)C)C(=O)[C@H]3CC[C@@H]12,,-19.4% [at 11.4 µM]
CC(C)(C)c1ccc(C(=O)N2CCC(C(=O)NCCC3=CCCCC3)CC2)cc1,15.8 µM (active),
O=C1CC[C@H](N2C(=O)c3ccccc3C2=O)C(=O)N1,inactive,
Cc1c(Cl)c([N+](=O)[O-])nn1Cc1ccc(C(=O)N/N=C\c2cc(Cl)ccc2O)o1,1.78 µM (active),
Clc1ccc2c(c1)C1=C(C(c3ccncc3)O2)C(c2ccc(Br)cc2)n2ncnc2N1 (stereo not drawn),0.708 µM (active),

SMILES,AC50,"activity, negative = inhibition"
CCNc1ncc2nc(-c3ccc(Cl)cc3)c(=O)n(-c3ccccc3)c2n1,inactive,
CN1CCN(CCc2ccc(Cl)c(Cl)c2)CC1,inactive,
O=[N+]([O-])c1ccc(-c2cnc(SCc3ccccc3Cl)[nH]2)cc1,2.24 µM (active),
N#CCCn1c(=O)c(-c2cccs2)nc2cnc(Nc3ccccc3)nc21,inactive,
C/C(CC(=O)Nc1cc(C)ccn1)=N\NC(=O)COc1cccc(C)c1,25.1 µM (active),
CN(C)C(=O)c1ccc(-c2ccc3ncnc(N4CCOCC4)c3c2)cc1,inactive,
CCN[C@@H]1C[C@H](C)S(=O)(=O)c2sc(S(N)(=O)=O)cc21,inactive,
c1ccc(CSc2nnc(-c3sccc3-n3cccc3)o2)cc1,2 µM (active),
CO[C@H]1C=CO[C@]2(C)Oc3c(C)c(O)c4c(O)c(c5c(c4c3C2=O)NC2(CCN(CC(C)C)CC2)N=5)=NC(=O)C(C)=CC=C[C@@H](C)[C@@H](O)[C@@H](C)[C@@H](O)[C@@H](C)[C@@H](OC(C)=O)[C@@H]1C,,-33.7% [at 25.6 µM]
CC[C@]1(O)C[C@H]2CN(CCc3c([nH]c4ccccc34)[C@](C(=O)OC)(c3cc4c(cc3OC)N(C=O)[C@H]3[C@@](O)(C(=O)OC)[C@H](OC(C)=O)[C@@]5(CC)C=CCN6CC[C@]43[C@H]65)C2)C1,inactive,
COCCn1c(=O)c(-c2ccccc2)nc2cnc(Nc3cccc(OC)c3)nc21,inactive,
O=C(c1cnccn1)N1CCC2(CC1)CN(c1cccc(-c3ccccc3)c1)C2,inactive,
O=C(CNC(=O)Cc1ccccc1)NCC(=O)OCc1ccccc1 (PhAc-Gly-Gly-OBn),inactive,
O=C(Nc1ccc2ncccc2c1)Nc1ccc2ncccc2c1,,14.5% [at 11.4 µM]
Nc1nc(=O)c2[nH]cnc2n1O,,-10.6% [at 11.4 µM]
CC(=O)Nc1ccc2c(c1)/C(=C/c1ccc([N+](C)(C)C)cc1)c1ccccc1-2,,-19.5% [at 11.4 µM]
CCOC(=O)CSC1=C(C#N)C(c2sccc2C)CC(=O)N1 (stereo not drawn),7.94 µM (active),
CC(=O)OC[C@@H]1O[C@H](C/C=N\O[C@@H](C)c2cn([C@H](CO)Cc3ccccc3)nn2)C=C[C@@H]1OC(C)=O,,25.9% [at 11.4 µM] and 17.9% [at 11.4 µM]
C#C[C@@]1(O)CC[C@@H]2[C@@H]3CCC4=CC(=O)CC[C@@H]4[C@H]3CC[C@]21C,5.01 µM (active),
Cc1cccc(CNc2nc(-c3cccnc3)nc3ccccc23)c1,10 µM (active),
CCCCS(=O)(=O)NC1=NCN(Cc2ccco2)CN1,inactive,
O=C(OCC#CCSc1nnc(-c2cccc3ccccc23)o1)c1ccco1,3.16 µM (active),
COC(=O)C/C=C\[C@@H](C)[C@@H](/C=N\OC[C@@H](O)[C@H]1O[C@H]2OC(C)(C)O[C@H]2[C@@H]1O)NS(=O)(=O)c1ccc(C)cc1,,-25.2% [at 11.4 µM]
O=c1c(CCc2ccccc2)nc2cncnc2n1-c1ccccc1,10 µM (active),
Cc1ccc(Cl)c(Nc2ccccc2C(=O)O)c1Cl,inactive,
COC(=O)[C@@]1(Cc2ccccc2)[C@H]2c3cc(C(=O)N4CCCC4)n(Cc4ccc(C)o4)c3C[C@H]2CN1C(=O)c1ccccc1,2.51 µM (active),
